Among the data in ChEMBL document CHEMBL3988442, “University of Dundee, Small-Polar-MMV Screening Library” (2021) are Percent Effect values, retold here.

For some assays here: Entries with a potency or affinity are not part of this list.

Common to all, as to design: scale not given: direction of the effect not stated beside the values
The target of assay [1] is Protein translocase subunit SecA (Escherichia coli (strain K12)) (UniProt P10408). In words: Assay to Identify E. coli SecA ATPase Inhibitors. The class given is functional. Conditions: 30 µM.
In assay [2] the target is T1, Ubiquitin-activating enzyme e1, putative (Leishmania donovani (strain BPK282A1)) (UniProt E9BSI1).
T1 sequence (whole entry): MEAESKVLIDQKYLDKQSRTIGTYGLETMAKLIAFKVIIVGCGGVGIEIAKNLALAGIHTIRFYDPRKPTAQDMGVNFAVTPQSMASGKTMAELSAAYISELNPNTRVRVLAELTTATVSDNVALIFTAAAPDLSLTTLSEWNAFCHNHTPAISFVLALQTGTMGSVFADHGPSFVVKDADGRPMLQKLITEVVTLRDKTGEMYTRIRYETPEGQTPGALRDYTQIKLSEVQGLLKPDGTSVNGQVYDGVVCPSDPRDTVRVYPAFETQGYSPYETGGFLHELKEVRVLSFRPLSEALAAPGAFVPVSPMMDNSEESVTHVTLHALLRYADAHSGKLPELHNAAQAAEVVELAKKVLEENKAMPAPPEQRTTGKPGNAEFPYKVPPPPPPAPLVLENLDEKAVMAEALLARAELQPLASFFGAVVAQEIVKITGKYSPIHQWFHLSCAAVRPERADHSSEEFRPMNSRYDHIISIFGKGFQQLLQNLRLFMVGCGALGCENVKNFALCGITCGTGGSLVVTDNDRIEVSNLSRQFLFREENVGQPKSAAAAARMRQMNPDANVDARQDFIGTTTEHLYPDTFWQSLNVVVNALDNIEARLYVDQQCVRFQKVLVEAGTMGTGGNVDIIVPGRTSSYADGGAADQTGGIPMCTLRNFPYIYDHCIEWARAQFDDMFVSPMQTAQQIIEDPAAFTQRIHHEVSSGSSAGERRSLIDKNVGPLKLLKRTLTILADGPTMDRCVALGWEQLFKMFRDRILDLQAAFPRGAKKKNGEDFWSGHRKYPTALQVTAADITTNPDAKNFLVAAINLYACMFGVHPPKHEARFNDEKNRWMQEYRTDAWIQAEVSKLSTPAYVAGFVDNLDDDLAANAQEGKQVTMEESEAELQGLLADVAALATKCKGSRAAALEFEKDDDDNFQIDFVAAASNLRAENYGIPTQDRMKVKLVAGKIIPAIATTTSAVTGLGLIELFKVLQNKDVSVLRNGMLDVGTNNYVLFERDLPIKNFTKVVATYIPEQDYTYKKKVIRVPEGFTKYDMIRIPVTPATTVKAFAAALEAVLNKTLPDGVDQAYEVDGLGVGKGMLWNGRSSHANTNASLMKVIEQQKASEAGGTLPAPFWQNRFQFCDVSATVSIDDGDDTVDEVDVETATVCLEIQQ
The assay can be described thus: Leishmania donovani Ubiquitin Activating Enzyme (LdE1). The settings on record: 30 µM. The format is functional.

Assay [3] has as its target AMP-activated protein kinase, AMPK (Homo sapiens) (UniProt P54646+O43741+P54619+Q9UGJ0+Q9Y478+Q13131+Q9UGI9). The assay can be described thus: AMP-dependent Kinase enzyme assay. An in vitro enzyme assay that detects ADP turnover that is directly proportional to AMPK activity. This uses naive AMPK that is activated during the assay with MK-8722. The class given is functional. Conditions: 30 µM.

Assay [4] deals with Sialic acid-binding Ig-like lectin 9 (Homo sapiens) (UniProt Q9Y336). The assay can be described thus: Hs-Siglec9 ALPHAscreen SOP 20170721. Conditions: 10 µM.
For another assay, the system named is Trypanosoma cruzi. The assay can be described thus: Trypanosoma cruzi phosphomannomutase and mannose-1-phosphate guanylyltransferase assay. Conditions: 10 µM. The format is functional.
In assay [5] the target is T2, Arginase-2, mitochondrial (Homo sapiens) (UniProt P78540).
T2 sequence (whole entry): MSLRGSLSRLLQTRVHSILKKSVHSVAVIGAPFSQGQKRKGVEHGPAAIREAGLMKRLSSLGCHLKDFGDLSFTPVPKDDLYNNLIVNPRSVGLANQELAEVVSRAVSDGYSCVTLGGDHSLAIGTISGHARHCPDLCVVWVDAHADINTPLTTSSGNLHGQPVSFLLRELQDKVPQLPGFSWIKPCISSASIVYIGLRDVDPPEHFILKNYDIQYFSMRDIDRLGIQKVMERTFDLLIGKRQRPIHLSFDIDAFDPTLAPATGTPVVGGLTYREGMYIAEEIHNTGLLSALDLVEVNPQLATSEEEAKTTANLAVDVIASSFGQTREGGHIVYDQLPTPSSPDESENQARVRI
In words: in vitro enzyme assay to detect the production of urea directly proportional to the activity of Arginase II. Note: in the data most compounds retested in dose-response had high values. The class given is functional. Conditions: 33.3 µM.

The target of assay [6] is T3, Proteasome subunit beta (Trypanosoma cruzi) (UniProt O96673).
T3 sequence (whole entry): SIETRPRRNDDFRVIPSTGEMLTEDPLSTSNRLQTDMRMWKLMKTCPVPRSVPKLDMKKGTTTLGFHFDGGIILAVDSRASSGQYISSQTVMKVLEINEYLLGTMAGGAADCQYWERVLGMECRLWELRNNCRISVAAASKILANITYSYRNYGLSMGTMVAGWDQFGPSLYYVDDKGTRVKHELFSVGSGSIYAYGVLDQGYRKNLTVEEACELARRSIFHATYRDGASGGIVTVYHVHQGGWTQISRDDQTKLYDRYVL
In words: Trypanosoma cruzi proteasome chymotrypsin-like activity (TcProtChymo) assay. Note: in the data most compounds retested in dose-response had high values. The class given is functional. The settings on record: 9.37 µM.

The species entered for the next assay is Homo sapiens. The assay can be described thus: To identify inhibition of the IFN signalling (Jak-Stat) pathway via expression of an eGFP reporter gene under the control of an IFN-stimulated response element (ISRE) containing MxA promoter. The format is functional. Conditions: 30 µM.
Assay [7] addresses T4, Tyrosyl-tRNA synthetase, putative (Trypanosoma cruzi (strain CL Brener)) (UniProt Q4DSP6).
T4 sequence (whole entry): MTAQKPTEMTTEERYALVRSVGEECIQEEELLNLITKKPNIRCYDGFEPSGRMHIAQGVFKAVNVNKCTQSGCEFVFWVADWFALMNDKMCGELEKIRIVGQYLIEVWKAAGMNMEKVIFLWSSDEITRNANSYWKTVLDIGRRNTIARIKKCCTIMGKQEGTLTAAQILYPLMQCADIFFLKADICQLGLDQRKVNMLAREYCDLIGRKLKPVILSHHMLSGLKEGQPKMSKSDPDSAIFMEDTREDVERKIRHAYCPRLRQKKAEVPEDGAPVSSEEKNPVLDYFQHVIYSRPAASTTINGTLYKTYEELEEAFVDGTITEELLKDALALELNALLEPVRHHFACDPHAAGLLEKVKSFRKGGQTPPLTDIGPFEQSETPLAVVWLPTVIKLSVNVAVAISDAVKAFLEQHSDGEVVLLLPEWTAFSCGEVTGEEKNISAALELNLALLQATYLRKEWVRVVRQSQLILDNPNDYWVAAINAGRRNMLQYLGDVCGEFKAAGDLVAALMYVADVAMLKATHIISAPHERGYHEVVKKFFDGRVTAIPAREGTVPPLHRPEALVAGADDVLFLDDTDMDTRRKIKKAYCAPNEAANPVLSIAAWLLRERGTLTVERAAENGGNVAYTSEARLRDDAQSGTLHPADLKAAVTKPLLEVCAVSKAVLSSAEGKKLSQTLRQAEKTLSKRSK
In words: Trypanosoma cruzi tyrosyl tRNA synthetase (TcYRS) _High Tyrosine SOP. Note: in the data most compounds retested in dose-response had high values. The format is functional. The settings on record: 30 µM.

Assay [8] has as its target T4, Tyrosyl-tRNA synthetase, putative (Trypanosoma cruzi (strain CL Brener)). In words: Trypanosoma cruzi tyrosyl tRNA synthetase (TcYRS) SOP. The format is functional. The settings on record: 30 µM.
In assay [9] the target is Chromo domain-containing protein 1 (Saccharomyces cerevisiae (strain ATCC 204508 / S288c) (Baker's yeast)) (UniProt P32657). In words: ScCHD-1 Enzyme Inhibition Assay. Note: in the data most compounds retested in dose-response had high values. The class given is functional. Conditions: 30 µM.
Sequence of Chromo domain-containing protein 1 (Saccharomyces cerevisiae (strain ATCC 204508 / S288c) (Baker's yeast)) (P32657 whole entry, the tested form may be a part): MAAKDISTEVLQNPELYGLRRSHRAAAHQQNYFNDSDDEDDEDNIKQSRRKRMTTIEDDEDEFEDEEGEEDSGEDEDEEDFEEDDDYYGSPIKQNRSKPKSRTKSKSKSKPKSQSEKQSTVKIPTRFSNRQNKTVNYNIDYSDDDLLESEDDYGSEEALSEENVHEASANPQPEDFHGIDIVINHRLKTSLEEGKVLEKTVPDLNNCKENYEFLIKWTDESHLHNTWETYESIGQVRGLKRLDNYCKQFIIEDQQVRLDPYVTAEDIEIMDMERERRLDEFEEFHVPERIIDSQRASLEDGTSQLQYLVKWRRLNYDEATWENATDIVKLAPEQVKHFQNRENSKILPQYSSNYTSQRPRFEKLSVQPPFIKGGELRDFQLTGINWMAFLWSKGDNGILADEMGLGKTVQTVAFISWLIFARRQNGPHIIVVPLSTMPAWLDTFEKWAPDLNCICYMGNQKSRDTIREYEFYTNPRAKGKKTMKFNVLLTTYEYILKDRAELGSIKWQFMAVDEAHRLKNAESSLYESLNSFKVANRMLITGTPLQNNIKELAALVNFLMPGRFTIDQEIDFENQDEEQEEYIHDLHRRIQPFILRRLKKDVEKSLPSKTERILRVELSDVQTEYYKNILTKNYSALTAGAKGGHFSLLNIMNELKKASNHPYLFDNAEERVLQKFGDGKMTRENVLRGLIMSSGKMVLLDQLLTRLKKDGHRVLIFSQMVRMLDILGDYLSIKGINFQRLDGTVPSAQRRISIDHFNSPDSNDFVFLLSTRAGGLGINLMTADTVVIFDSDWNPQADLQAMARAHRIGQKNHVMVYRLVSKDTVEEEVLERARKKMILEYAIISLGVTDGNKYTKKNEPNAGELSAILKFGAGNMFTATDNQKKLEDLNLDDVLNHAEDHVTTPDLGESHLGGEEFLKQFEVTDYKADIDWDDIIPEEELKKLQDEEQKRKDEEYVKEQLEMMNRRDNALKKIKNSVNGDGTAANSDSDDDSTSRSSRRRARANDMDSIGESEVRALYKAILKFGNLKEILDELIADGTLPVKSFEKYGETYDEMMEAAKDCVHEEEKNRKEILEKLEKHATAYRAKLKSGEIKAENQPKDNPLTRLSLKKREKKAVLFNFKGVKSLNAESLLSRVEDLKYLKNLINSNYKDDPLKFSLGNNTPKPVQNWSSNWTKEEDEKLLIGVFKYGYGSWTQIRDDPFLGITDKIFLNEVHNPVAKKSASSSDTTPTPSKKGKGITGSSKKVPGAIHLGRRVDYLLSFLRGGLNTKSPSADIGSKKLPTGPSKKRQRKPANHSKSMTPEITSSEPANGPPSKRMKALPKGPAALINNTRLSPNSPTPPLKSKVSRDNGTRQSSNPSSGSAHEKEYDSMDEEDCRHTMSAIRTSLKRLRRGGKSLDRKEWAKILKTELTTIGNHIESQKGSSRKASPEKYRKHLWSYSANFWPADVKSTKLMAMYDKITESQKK

Sequence of Sialic acid-binding Ig-like lectin 9 (Homo sapiens) (Q9Y336 whole entry): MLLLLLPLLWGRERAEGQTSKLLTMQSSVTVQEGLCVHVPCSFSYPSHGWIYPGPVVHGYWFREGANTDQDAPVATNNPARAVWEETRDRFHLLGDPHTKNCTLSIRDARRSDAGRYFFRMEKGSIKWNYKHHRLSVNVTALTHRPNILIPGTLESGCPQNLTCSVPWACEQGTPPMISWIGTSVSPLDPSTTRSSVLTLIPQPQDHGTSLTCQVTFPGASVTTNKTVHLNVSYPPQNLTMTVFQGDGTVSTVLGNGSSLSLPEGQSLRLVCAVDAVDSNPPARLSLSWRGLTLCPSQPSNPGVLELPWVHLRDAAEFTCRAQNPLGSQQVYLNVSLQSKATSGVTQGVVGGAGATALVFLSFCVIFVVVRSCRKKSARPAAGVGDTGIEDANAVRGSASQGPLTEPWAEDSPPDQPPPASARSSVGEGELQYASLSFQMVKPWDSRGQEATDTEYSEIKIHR
Sequence of Protein translocase subunit SecA (Escherichia coli (strain K12)) (P10408 whole entry): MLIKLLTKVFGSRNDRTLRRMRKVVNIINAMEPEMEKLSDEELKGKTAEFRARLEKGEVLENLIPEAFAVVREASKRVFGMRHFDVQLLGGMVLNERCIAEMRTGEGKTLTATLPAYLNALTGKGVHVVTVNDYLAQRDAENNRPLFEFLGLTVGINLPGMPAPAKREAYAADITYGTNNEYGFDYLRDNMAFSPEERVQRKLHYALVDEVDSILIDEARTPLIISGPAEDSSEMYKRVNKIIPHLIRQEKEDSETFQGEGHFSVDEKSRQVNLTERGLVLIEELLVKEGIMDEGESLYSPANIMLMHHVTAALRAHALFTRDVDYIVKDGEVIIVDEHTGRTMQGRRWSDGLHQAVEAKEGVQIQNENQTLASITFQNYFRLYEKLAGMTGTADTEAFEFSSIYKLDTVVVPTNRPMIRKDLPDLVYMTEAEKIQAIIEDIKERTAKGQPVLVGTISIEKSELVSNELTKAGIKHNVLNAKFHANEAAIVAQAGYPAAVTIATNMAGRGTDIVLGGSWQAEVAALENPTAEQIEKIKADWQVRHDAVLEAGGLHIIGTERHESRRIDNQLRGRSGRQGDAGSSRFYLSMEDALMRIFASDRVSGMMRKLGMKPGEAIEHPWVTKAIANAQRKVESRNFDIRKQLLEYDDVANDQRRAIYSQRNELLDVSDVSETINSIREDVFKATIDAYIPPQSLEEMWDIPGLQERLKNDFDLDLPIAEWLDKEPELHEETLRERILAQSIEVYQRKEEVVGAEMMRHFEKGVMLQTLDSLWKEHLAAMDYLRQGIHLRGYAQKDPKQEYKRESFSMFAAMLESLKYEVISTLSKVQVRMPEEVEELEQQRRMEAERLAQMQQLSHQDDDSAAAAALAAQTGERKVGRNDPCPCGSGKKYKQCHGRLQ

On to `CN(C)C[C@H]1OC[C@@H]2CCN(C(=O)c3cccn3C)C[C@@H]21`, for which the Percent Effect in assay [1] is -3.89%; in assay [2], 0%; in assay [3], -8%; in assay [4] it was 19.3%; in the assay on Trypanosoma cruzi, 4.59%; in [5], 9.18%. For the same compound, the Percent Effect in assay [6] was 6.44%; in the assay filed under Homo sapiens it was 4.8%; in assay [7] it was 6.45%; in [8], 13.6%; in [9] it was -6.04%.
Regarding `CNc1nc2c(s1)C(c1c(F)cccc1Cl)CC(=O)N2` (stereo not given), the Percent Effect in assay [1] is -1.81%; in assay [2] it was 13.2%; in assay [3], -308%; in [4] it was 1.93%; in the assay with Trypanosoma cruzi, 4.58%; in [5] it was -4.73%. Further, the Percent Effect in [6] is 6.81%; in the assay filed under Homo sapiens, -0.412%; in [7], 2.13%; in assay [8], 2.6%; in [9], 22.5%.
As for `Cc1cc(C[S+]([O-])CC(=O)Nc2c(C)cccc2C)no1` (stereo not given), the Percent Effect in [1] is -7.01%; in assay [2], 18.2%; in assay [3], 15.8%; in assay [4], 7.26%; in the assay with Trypanosoma cruzi, 0.187%; in [5], 4.63%. The Percent Effect in [6] is 2.03%; in the assay filed under Homo sapiens it was 5.44%; in [7], 8.74%; in assay [8], 9.76%; in assay [9], -3.01%.
Consider `CN(Cc1cccc(F)c1)S(=O)(=O)N1CCOCC1`, for which the Percent Effect in assay [1] was -1.93%; in assay [2], 7.89%; in [3], 1.93%; in assay [4] it was -0.448%; in the assay on Trypanosoma cruzi, -0.876%; in assay [5] it was -1.18%. Further, the Percent Effect in assay [6] is 24.4%; in the assay listed under Homo sapiens, 9.7%; in [7], 2.13%; in [8] it was 13%; in assay [9], -6.29%.
`NC(=O)C1CCN(c2nc3nccc(-c4ccccn4)c3c(=O)[nH]2)CC1`: the Percent Effect was -4.8% in assay [1]; 18.4% in [2]; 0.528% in assay [3]; -4.82% in assay [4]; 0.0974% in the assay with Trypanosoma cruzi; -2.37% in assay [5]. Besides, the Percent Effect in assay [6] was 22%; in the assay listed under Homo sapiens it was 2.93%; in assay [7] it was 8.51%; in [8], 23.4%; in assay [9] it was 7.17%.
As for `Cc1ccccc1CCNC(=O)C1CC(=O)N(CC(F)(F)F)C1` (stereo not given), the Percent Effect is -3.95% in assay [1]; 24.3% in assay [2]; -20.9% in [3]; -4.07% in assay [4]; 1.42% in the assay with Trypanosoma cruzi; -21.2% in assay [5]. For the same compound, the Percent Effect in [6] was 10.1%; in the assay listed under Homo sapiens, 25.2%; in assay [7] it was 5.42%; in [8] it was 18.5%; in [9], -11.1%.
`Cc1cc(CN2CCN(C(=O)NCc3ccc(C)s3)CC2)no1`: the Percent Effect is -0.722% in assay [1]; 17.7% in [2]; -2.9% in assay [3]; 3.54% in [4]; -4.82% in the assay on Trypanosoma cruzi; 10.3% in assay [5]. Also, the Percent Effect is 3.85% in assay [6]; 15.8% in the assay filed under Homo sapiens; 2.46% in assay [7]; 21.5% in assay [8]; -5.4% in assay [9].
`CCCc1n[nH]c(C2CN(CCCOc3ccccc3)CCO2)n1` (stereo not given): the Percent Effect in assay [1] is -5.86%; in assay [2], 1.27%; in assay [3], 7.41%; in assay [4] it was 1.64%; in the assay on Trypanosoma cruzi it was -1.74%; in assay [5] it was 1.5%. The Percent Effect is -1.03% in assay [6]; 2.3% in the assay filed under Homo sapiens; 4.17% in assay [7]; 7.59% in assay [8]; 13.9% in assay [9].
`COCC(=O)N1CCCC1c1cc(Nc2nnc(C)s2)nc(C)n1` (stereo not given): the Percent Effect in assay [1] was -7.56%; in assay [2] it was 0%; in [3] it was -6.16%; in assay [4], 10.2%; in the assay on Trypanosoma cruzi it was 7.09%; in [5], -3.96%. For the same compound, the Percent Effect in assay [6] is -2.38%; in the assay listed under Homo sapiens, 8.53%; in assay [7] it was 4.25%; in [8], 8.97%; in assay [9] it was -5.17%.
Consider `Fc1ccc(CN2CCO[C@H]3[C@H](OCC4CC4)CC[C@@H]32)cc1`, for which the Percent Effect was -2.57% in assay [1]; -2.67% in assay [2]; 3.82% in [3]; 0.245% in [4]; 4.83% in the assay with Trypanosoma cruzi; -41.4% in assay [5]. Moreover, the Percent Effect is 8.89% in assay [6]; -14.2% in the assay filed under Homo sapiens; 2.08% in [7]; -30% in [8]; -4.58% in assay [9].
